Results filed as inconclusive are left out. Entries that show only a call come without a potency. Active and inactive are the calls of the source. Calls come from the whole dose curve; as a rule, active = well fitted curve in the direction sought with a large enough effect; inconclusive = small, poorly fitted or top-dose-only effect, or effect the other way, or another doubt; inactive = no such curve, though single readings can be large or run the other way.

Pyruvate kinase PKLR (Homo sapiens), sequence (P30613 whole entry, looked up): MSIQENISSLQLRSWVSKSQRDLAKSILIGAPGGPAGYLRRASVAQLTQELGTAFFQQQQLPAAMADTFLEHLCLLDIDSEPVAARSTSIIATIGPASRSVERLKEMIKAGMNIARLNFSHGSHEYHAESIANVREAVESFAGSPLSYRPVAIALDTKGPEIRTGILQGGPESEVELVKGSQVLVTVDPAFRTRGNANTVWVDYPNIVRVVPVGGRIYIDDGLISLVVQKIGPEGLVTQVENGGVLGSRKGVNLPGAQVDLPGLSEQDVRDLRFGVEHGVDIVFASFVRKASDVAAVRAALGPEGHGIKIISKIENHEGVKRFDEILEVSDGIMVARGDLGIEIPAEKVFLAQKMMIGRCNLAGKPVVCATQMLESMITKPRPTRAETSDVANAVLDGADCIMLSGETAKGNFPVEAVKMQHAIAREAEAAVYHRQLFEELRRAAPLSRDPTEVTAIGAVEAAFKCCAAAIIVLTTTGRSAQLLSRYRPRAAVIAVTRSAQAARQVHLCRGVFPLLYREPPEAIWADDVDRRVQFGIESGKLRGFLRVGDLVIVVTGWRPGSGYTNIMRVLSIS

This experiment addresses Pyruvate kinase PKLR (Homo sapiens) (UniProt P30613). Nature of the experiment: Secondary LDH Assay for Activators of Human Reticulocyte Pyruvate Kinase: for Probe SAR. The note with it: purified hPK-R, LDH-coupled NADH fluorescence kinetic; series mostly up to 58.4 µM. An excerpt: NIH Chemical Genomics Center [NCGC] Wael M. Rabeh, Lyudmila Nedyalkova and Hee-Wan Park [Structural Genomics Consortium, 100 College St. Toronto, Ontario, Canada] NCGC Assay Overview: Human pyruvate kinase reticulocyte (hPK-R) enzyme was supplied as a highly purified (>95% pure) preparation from Structural Genomics Consortium in Toronto (Ontario, Canada) and a secondary assay was used to evaluate compounds. This assay couples the formation of pyruvate from hPK-R using lactate dehydrogenase (LDH) and NADH. The depletion of NADH is followed in a fluorescent-based kinetic assay that follows the formation of pyruvate to lactate, as catalyzed LDH. Pyruvate kinase substrates, PEP and ADP, were present in the assay at 0.1 mM and 4 mM respectively. In this kinetic assay initial rates were determined by following the fluorescence of NADH depletion.
NCGC Assay Protocol Summary: Three uL of substrate mix (final concentration, 50 mM Tris-Cl pH 8.0, 200 mM KCl, 15 mM MgCl2, 0.1 mM PEP, 4.0 mM ADP, and 0.2 mM NADH) was dispensed into black-solid 1536 well plates. 23 nL of compounds were delivered by a pin tool and 1 uL of enzyme mix (final concentrations, 10 nM hPK-R and 1 uM of LDH) was added. Plates were immediately placed in ViewLux (Perkin Elmer) and NADH fluorescence was determined at 30 second exposure intervals for between 3 and 6 minutes. Data were normalized to the uninhibited and EC100 activation using known activators such as fructose-bis-phosphate.
`Cc1ccc(NS(=O)(=O)c2ccc(Cl)cc2)cc1C`: the Potency entry was “inactive”. In the case of `Cc1ccc(NS(=O)(=O)c2ccc3c(c2)CC(=O)N3)cc1C` it was “inactive”; in that of `Cc1cc2c(s1)c1cnn(Cc3ccccc3F)c(=O)c1n2C`, “inactive”; in that of `O=C1c2ccccc2C(=O)N1c1cnc2ccccc2c1`, “inactive”. In the case of `O=C1c2ccccc2C(=O)N1c1cncc2ccccc12` it was “inactive”; in that of `CSc1cc2c(s1)c1cnn(Cc3cccc(N)c3)c(=O)c1n2C`, “inactive”; in that of `Cc1nc(-c2ccc(S(=O)(=O)Nc3ccc(C)c(C)c3)s2)cs1`, “inactive”.

As to `O=C1c2ccccc2C(=O)N1c1cccc(=O)[nH]1`, the Potency result is “inactive”. The value for `O=C1c2ccccc2C(=O)N1c1cccc(Cl)c1` was “inactive”. The value for `O=C1CCc2cc(S(=O)(=O)Nc3ccc4ccccc4c3)ccc2N1` was “inactive”; that for `Cc1ccc(N[S+](=O)([O-])c2cc3c(cc2CCc2ccccc2)NC(=O)CO3)cc1C` was “inactive”; that for `O=C1c2ccccc2C(=O)N1c1ccc(Cl)cc1` was “inactive”. The value for `O=C1c2ccccc2C(=O)N1c1ccccn1` was “inactive”; that for `Cc1ccc(NS(=O)(=O)c2cc3c(cc2N2CCC2)NC(=O)CC3)cc1C` was “inactive”; that for `CNc1cc2c(cc1S(=O)(=O)Nc1ccc(C)c(C)c1)CCC(=O)N2` was “inactive”. For the compound `O=C1NS(=O)(=O)c2ccccc21`, the Potency entry is “inactive”.

Take `O=S1(=O)N=C(Oc2cccc(Cl)c2)c2ccccc21`: the Potency entry was “inactive”. In the case of `COc1cc(N2C(=O)c3ccccc3C2=O)c2ncccc2c1` it was “inactive”. In the case of `Cc1ccc(NS(=O)(=O)c2cc3c(cc2-c2ccsc2)NC(=O)CO3)cc1C` it was “inactive”; in that of `CC(=O)N1CCc2cc(S(=O)(=O)Nc3ccc(C)c(C)c3)ccc21`, “inactive”; in that of `O=C1CCc2cc(S(=O)(=O)Nc3ccc(Cl)cc3)ccc2N1`, “inactive”. In the case of `CC(=O)N1CCCc2cc(S(=O)(=O)Nc3ccc(C)c(C)c3)ccc21` it was “inactive”; in that of `COc1cccc(N2C(=O)c3ccccc3C2=O)n1`, “inactive”; in that of `CNc1cccc(S(=O)(=O)N2CCN(S(=O)(=O)c3ccc4c(c3)OCCO4)CC2)c1`, “inactive”.

Take `COc1cccc(N2C(=O)c3ccccc3C2=O)c1`: the Potency result was “inactive”. The value for `O=C1c2ccccc2C(=O)N1c1ccc2ncccc2c1` was “inactive”.

As for `O=C1CCc2cc(S(=O)(=O)Nc3ccncc3)ccc2N1`, the Potency result is “inactive”. The value for `CSc1cc2c(s1)c1cnn(Cc3cccc(O)c3)c(=O)c1n2C` was 259 nM (active); that for `Cc1ccc(NS(=O)(=O)c2ccc3[nH]c(=O)[nH]c3c2)cc1C` was “inactive”.

For the compound `O=C1c2ccccc2C(=O)N1c1cc(=O)c2ccccc2[nH]1`, the Potency entry is “inactive”. In the case of `Cc1ccc(-c2nc3cnccn3c2Nc2ccc(C(C)C)cc2)o1` it was “inactive”; in that of `Cc1ccc(NS(=O)(=O)c2cc3c(cc2Cl)NC(=O)C3)cc1C`, “inactive”; in that of `O=C1c2ccccc2C(=O)N1c1cccc2cnccc12`, “inactive”.

Regarding `COc1cccc(OC2=NS(=O)(=O)c3ccccc32)c1`, the Potency entry is “inactive”.

`Cc1ccc(C)c(OC2=NS(=O)(=O)c3ccccc32)c1`: the Potency result is “inactive”. In the case of `COc1cc(F)c(S(=O)(=O)N2CCCN(S(=O)(=O)c3cccc(N)c3)CC2)c(F)c1` it was “inactive”. As to `O=C1c2ccccc2C(=O)N1c1ccc(O)cc1`, the Potency entry was “inactive”.

On to `Cc1cccc(OC2=NS(=O)(=O)c3ccccc32)c1`, for which the Potency result is “inactive”. On to `COc1cccc(Cn2ncc3c4sc(SC)cc4n(C)c3c2=O)c1`, for which the Potency result was “inactive”. `O=C1CCc2cc(S(=O)(=O)Nc3ccc(-c4ccccc4)cc3)ccc2N1`: the Potency entry was “inactive”.

(Values after PubChem BioAssay AID2562 (National Center for Advancing Translational Sciences (NCATS), 2010).)
